This note sets out measurements from PubChem BioAssay (NCI).

This is part of a sample that, as a whole, favours compounds with a hit. Of some 83,000 tested, about 20% had one in any assay.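 Each cell line was grown in a 96-well plate and treated with one concentration of compound for 48 hours. Values below 10 were considered active.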 Active and inactive are the calls of the source.

The subject of the experiment is NCI-H522 lung. In words: NCI-60 one-dose screen, 48 h (100 = growth as untreated, 0 = no growth, -100 = all killed). The conditions noted are these: 10 µM.
`COc1ccc(/C=C(/C(=O)N2CCCCC2)c2cc(OC)c(OC)c(OC)c2)cc1`: the growth was -24.2% (active). The same measure for `COc1ccc(OC)c(Cn2cc3c(c2)-c2oncc2CC3)c1`: 50.3% (inactive); for `COc1ccc(CN2C(=O)/C(=C\C(=O)c3ccc(OCCN4CCCCC4)cc3)c3ccccc32)cc1`: 26% (inactive). For the compound `COc1ccc(/C=C2\SC(=O)N(Cc3cc(=O)oc4ccc(OC)cc34)C2=O)cc1`, the growth is 77.9% (inactive). `O=c1oc2ccc3ccccc3c2cc1-c1ccnc2[nH]c(=S)[nH]c(=O)c12`: the growth was 88% (inactive). The same measure for `O=C(O)c1occ(Cl)c1Cl`: 116% (inactive).

With `COc1ccc(Cn2cc3c(c2-c2ccccc2)CCc2cnoc2-3)cc1OC`, the growth was 35.1% (inactive).

For `CCCCN(CCCC)CC(O)CN(CC)CC` (stereo not given), the growth was 95.3% (inactive).

In the case of `O=C(/C=C/c1c[nH]c2ccccc12)c1cc2ccccc2o1`, the growth is 79.8% (inactive).

`COc1ccc2sc(-n3nc4nc5n(c(=O)c4c3N)-c3ccccc3Sc3ccccc3-5)nc2c1`: the growth is 75.6% (inactive). Regarding `CCOC(=O)NNc1[nH]c(-c2ccc(OC)cc2)cc1C#N`, the growth is 76% (inactive). For `COc1ccc(-c2cn3ccnc3c(-c3ccc4ncn(C5CCCCC5)c4c3)n2)cc1`, the growth is -20.9% (active). With `CCOC(=O)C1=NN(c2ccccc2)C2=NC(=O)/C(=C\c3cn(-c4ccccc4)nc3-c3cc4ccccc4o3)C(=O)N12`, the growth is 89.5% (inactive). Take `O=C(/C=C1\C(=O)N(Cc2ccc([N+](=O)[O-])cc2)c2ccccc21)c1ccc(OCCN2CCCCC2)cc1`: the growth is -75% (active).

In the case of `NNC(=S)N1N=C(c2cc3ccccc3o2)CC1c1c[nH]c2ccccc12` (stereo not given), the growth was 42.6% (inactive).
